Bioassay records from PubChem.
Most compounds without a hit are left out; they make up all but 10% or so of the library.
aGal spleen mod = inhibitors or activators of human alpha-galactosidase in spleen homogenate. P06280. human spleen homogenate, 4MU-alpha-Gal fluorescence, 40 min. Potency, µM (highest dose often 80 µM), without a hit: at the highest dose activity change, negative = inhibition, actives largely listed as inhibitors. 240,000 compounds, 0.008% hits. AID 2107;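 also: potency is read from the fitted curve at half-maximal effect; 0% = enzyme with vehicle and -100% = no enzyme basal signal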
Target sequence (P06280 32-429 limits assumed): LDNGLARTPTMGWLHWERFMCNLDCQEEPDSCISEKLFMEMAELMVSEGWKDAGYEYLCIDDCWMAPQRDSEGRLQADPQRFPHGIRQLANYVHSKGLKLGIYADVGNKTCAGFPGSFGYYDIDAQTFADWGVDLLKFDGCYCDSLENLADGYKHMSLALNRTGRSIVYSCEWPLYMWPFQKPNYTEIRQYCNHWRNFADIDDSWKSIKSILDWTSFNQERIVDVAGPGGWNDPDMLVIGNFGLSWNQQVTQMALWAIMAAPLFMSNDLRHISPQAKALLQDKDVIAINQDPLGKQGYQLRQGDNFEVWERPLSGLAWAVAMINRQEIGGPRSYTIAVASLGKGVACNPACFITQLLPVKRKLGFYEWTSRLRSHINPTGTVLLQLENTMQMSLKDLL
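Inhibition or activation of alpha-galactosidase in human spleen homogenate is scored by 4-MU fluorescence after 40 min at 37C, pH 5.0, with 1 mM substrate. AC50s come from concentration-response fitted to the Hill equation.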
12-hLO inh = 12-hLO (ALOX12) enzyme inhibition; P18054; 150,000 compounds, 0.12% hits; purified 12-hLO, xylenol orange hydroperoxide absorbance; Potency, µM (highest dose often 57.1 µM), without a hit: top-dose activity change, negative = inhibition, hits mostly inhibitors; also: potency is read from the fitted curve at half-maximal effect; nearly all actives have a fitted effect of over 55% in size
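150 nM 12hLO, 25 mM Hepes pH 7.0 + 0.01% Triton X-100; cpd preinc 15 min RT; 40 uM arachidonic acid, 30 min RT; Fe-XO 30 min; A573/A405 ratio as read-out.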
ALDH1A1 inh = blocks purified human ALDH1A1 activity | P00352 | Purified ALDH1A1, NADH fluorescence, propionaldehyde substrate | Potency, µM (doses to about 75.3 µM), for inactives: at the top dose activity, negative = inhibition, actives largely listed as inhibitors | 220,000 compounds, 7.3% hits | AID 1030; active = well fitted inhibition curve with a large enough effect, not every such curve was filed as active; inconclusive = small, poorly fitted or top-dose-only effect, or another doubt; inactive = no such curve, though single readings can be large or run the other way;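 also: potency is read from the fitted curve at half-maximal effect; plate controls were no enzyme wells and a reference inhibitor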
GLA inh pH 4.5 = inhibitors of human alpha-galactosidase A at pH 4.5; purified enzyme, 4-MU-alpha-Gal fluorescence, pH 4.5; activity change, negative = inhibition, % at 105 µM; 230,000 tested, under 10 active; AID 1467;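 also: 0% = full activity with enzyme and -100% = basal without enzyme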
Target sequence (P06280 whole entry, looked up): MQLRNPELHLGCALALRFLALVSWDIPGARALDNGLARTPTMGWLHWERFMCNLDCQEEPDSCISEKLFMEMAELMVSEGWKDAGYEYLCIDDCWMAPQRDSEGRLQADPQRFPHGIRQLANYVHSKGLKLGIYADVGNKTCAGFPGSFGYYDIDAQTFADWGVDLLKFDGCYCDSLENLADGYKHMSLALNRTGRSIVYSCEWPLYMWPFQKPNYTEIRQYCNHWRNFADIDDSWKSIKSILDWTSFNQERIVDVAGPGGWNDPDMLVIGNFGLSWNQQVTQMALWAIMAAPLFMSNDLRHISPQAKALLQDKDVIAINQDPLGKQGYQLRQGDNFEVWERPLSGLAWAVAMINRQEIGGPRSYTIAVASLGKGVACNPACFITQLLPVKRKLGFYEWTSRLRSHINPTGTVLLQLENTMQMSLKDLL
PNC assembly inh = inhibitors of perinucleolar compartment assembly | PC3M PTB-GFP, PNC prevalence imaging, 16 h; stronger effect = lower value | 140,000 compounds, 3.1% hits | activity change (PNC), negative = inhibition, % at 10 µM | AID 2417;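 active = readout at or below -70, meaning at least 70% loss of cells showing the perinucleolar compartment, a nuclear body marking cancer cells; inconclusive = readout between -30 and a set limit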;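 also: plate controls were DMSO wells for no effect and camptothecin positive control wells for full effect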
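PC3M cells stably expressing PTB-GFP, 750–1000 cells/well, treated 16 h at 37 °C with compound (23 nl of library stock), in duplicate. After paraformaldehyde fixation and Hoechst stain, imaged at 20x; PNC prevalence scored by image analysis.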
HPGD inh = inhibitors of human 15-hydroxyprostaglandin dehydrogenase (HPGD) | P15428 | purified HPGD, NADH fluorescence kinetic, PGE2 substrate | Potency, µM, inactives show top-dose activity change, negative = inhibition, actives largely listed as inhibitors | 150,000 compounds, 4.3% hits | AID 894; active = well fitted inhibition curve with a large enough effect, not every such curve was filed as active; inconclusive = small, poorly fitted or top-dose-only effect, or another doubt; inactive = no such curve, though single readings can be large or run the other way; also: potency is read from the fitted curve at half-maximal effect
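NADH formation kinetics: reaction with 30 uM PGE2 and 1 mM NAD+ (final), 20 nM enzyme, Tris-HCl pH 8 with Tween 20, after 15 min compound preincubation at room temperature. Fluorescence change, last versus first of five reads.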
* hit, by the source's call; ? = inconclusive; nt = no result shown; [ ] = dose if it differs, or a comment. Unless noted, calls follow the shape of the dose curve; as a rule, active = well fitted curve in the direction sought with a large enough effect; inconclusive = small, poorly fitted or top-dose-only effect, or another doubt; inactive = no such curve, though single readings can be large; an effect the other way counts as inactive or inconclusive. Unless noted, % is scaled to controls: 0 for no effect and ±100 for the full control effect.

SMILES | aGal spleen mod | 12-hLO inh | ALDH1A1 inh | GLA inh pH 4.5 | PNC assembly inh | HPGD inh
COc1ccc(C(=O)C(/C=N/O)=N/Nc2ccc(F)cc2)cc1 | 1.3% | nt | 14.8% | -9.1 | nt | nt
O=C(CSc1ncn(-c2ccccc2)n1)Nc1ccc(Br)cn1 | -3.5% | -9.4% | ? | -4.3 | -11.0 | 28.2µM*
CN(C)CCn1c2ccccc2c2nc3ccc([N+](=O)[O-])cc3cc21 | -6.8% | nt | nt | -7.6 | nt | nt
CCOC(=O)NC(O)C(=O)c1cccs1 (stereo not drawn) | -1.1% | -1.9% | -5.7% | 1.7 | ? | -13.0%
Cc1nnc(Sc2cc(NCCO)c([N+](=O)[O-])c3nonc23)s1 | -7.2% | nt | -6.4% | -5.0 | nt | nt
Cc1ccc(C2CC2C(=O)NNC(=S)Nc2cccc(Cl)c2)cc1 (stereo not drawn) | -0.9% | -23.4% | 7.08µM* | 1.4 | ? | -25.5%
COc1ccc(/C=C(\C#N)C(=O)NCc2cccnc2)cc1OC | 0.5% | nt | 0.7% | 2.2 | nt | nt
COc1ccccc1CNc1ncnc2ccc(-c3ccc(N(C)C)cc3)cc12 | ? | -19.7% | ? | -12.2 | nt | ?
COC(=O)NCC(c1cccnc1)N1CCN(c2ccccc2OC)CC1 (stereo not drawn) | 8.5% | -1.3% | 1.1% | -3.4 | 16.3 | -7.3%
Cc1cc(N)n(-c2ccc(S(=O)(=O)c3ccc(C(C)C)cc3)cc2)n1 | -8.8% | nt | 35.5µM* | -18.3 | nt | nt
CCC(=O)N1CCN(c2ccc(NC(=S)NC(=O)c3ccc(OC)c([N+](=O)[O-])c3)cc2)CC1 | 3.0% | nt | 11.2µM* | 2.6 | nt | nt
CNC(=O)[C@@H]1O[C@@H](n2cnc3c(NCc4ccc(N)cc4)ncnc32)[C@@H](O)[C@H]1O | nt | -2.2% | nt | nt | nt | nt
N[C@@H](Cc1nn[nH]n1)C(=O)O | nt | 4.9%[11.4 µM] | 5.5%[13.5 µM] | nt | nt | -1.4%
Cc1ccc(C(=O)CCNc2cccc(Br)c2)o1 | 5.5% | 6.8% | ? | 6.2 | 26.8 | -12.1%
Cc1cc(C)nc(SCCN2CCOCC2)n1 | 1.8% | 7.4% | 11.0% | -2.9 | 12.9 | -5.9%
CC(C)CNC(=O)C1CCN(c2ccc(S(=O)(=O)N3CCOCC3)cc2Cl)CC1 | -5.2% | -1.7% | 15.7% | -5.8 | -20.1 | 15.8µM*
Cc1ccccc1Cn1cnc2c(cnn2C(C)(C)C)c1=O | -11.9% | -4.8% | 15.7% | 0.1 | 8.3 | -28.1%
CC(C(=O)N1CCCC1)N1CCN(c2ccccc2O)CC1 (stereo not drawn) | 6.1% | nt | -2.2% | -18.7 | nt | nt
CCSc1nnc(-c2cccs2)o1 | 4.8% | -5.9% | -12.9% | 2.8 | -20.4 | -28.9%
CC(C)(C)c1ccc(C(=O)N2CCC(=O)N(C(COCc3ccccc3)Cc3ccccc3)CC2)cc1 (stereo not drawn) | 1.8% | -9.3% | ? | 2.9 | -114.6* | -29.0%
O=C(NC(=S)Nc1ccc2oc(=O)ccc2c1)c1cc2ccccc2o1 | -5.1% | nt | nt | 1.1 | nt | nt
CSc1nc(=NC(C)=O)ss1 | 2.6% | -4.1% | 1.78µM* | 2.5 | 50.9 | ?
N#Cc1ccccc1-c1ccc2ncnc(NCCN3CCOCC3)c2c1 | 1.3% | nt | ? | nt | nt | nt
CC(=O)C1(C)CC2=C(CCCC2(C)C)CC1C (stereo not drawn) | -5.3% | -0.8% | ? | nt | nt | -12.1%
COC(=O)c1ccccc1NC(=O)CN1CCC(n2nnc3cc(C(F)(F)F)ccc32)CC1 | -18.4% | 6.2% | 6.5% | 0.2 | ? | -12.7%
SMILES | aGal spleen mod | 12-hLO inh | ALDH1A1 inh | GLA inh pH 4.5 | PNC assembly inh | HPGD inh
COc1ccc(-c2ccc(N(C)C)cc2)cc1C1C2C=CCC(C)C2C(=O)N1Cc1ccccc1 (stereo not drawn) | 4.8% | nt | nt | nt | nt | nt
O=C(CSc1nc2c(c(C(F)(F)F)n1)CCc1ccccc1-2)NCc1ccc(F)cc1 | 5.1% | -4.4% | -1.9% | 5.9 | -118.9* | -8.4%
CCN1/C(=C/c2ccc3cc(C)ccc3[n+]2CC)Sc2ccccc21 | -6.6% | -3.5% | -11.0% | -8.0 | -93.0* | -8.8%
COc1ccc(OC)c(C(=O)CSc2nc3cccnc3n2C)c1 | 10.9% | -4.8% | 22.4µM* | 6.9 | 29.9 | -12.8%
CCC/C=C/C(C)O (stereo not drawn) | 0.0% | nt | 6.9% | -5.4 | nt | -4.3%
COc1ccc(C(=O)N2CCC3(CCCN(Cc4ccncc4)C3)CC2)cc1 | 5.4% | 3.4% | -5.0% | nt | nt | -0.8%
Cc1ccc(O)c(C(CC(=O)NCc2cccnc2)c2ccccc2)c1 (stereo not drawn) | -7.5% | nt | 16.1% | 7.7 | nt | nt
CC1(C)OC(=O)C(=CNC(Cc2c[nH]c3ccccc23)C(=O)O)C(=O)O1 (stereo not drawn) | 0.6% | -1.3% | 25.1µM* | 1.9 | 6.0 | -5.2%
COc1cc(/C=C(\C#N)C(=O)N2CCOCC2)cc(Br)c1O | -1.2% | -3.3% | ? | -16.5 | ? | 25.1µM*
O=C1CC(N2CCC(c3nc4ccccc4[nH]3)CC2)C(=O)N1c1cccc(F)c1 (stereo not drawn) | 0.8% | nt | 11.2µM* | -2.5 | nt | nt
Cc1ccc(N2C(S)=C(C#N)C(=O)NC2c2ccco2)cc1 (stereo not drawn) | -3.5% | nt | ? | 4.5 | nt | nt
Clc1ccc(N=c2ssnc2Cl)cc1 | 5.6% | ? | 1.12µM* | -1.9 | 25.8 | 1.78µM*
COc1cccc(-c2cc(C(=O)N3CCCCCC3)no2)c1 | -4.9% | -10.0% | ? | 13.7 | -108.4* | 2.51µM*
C=CCn1c(SCC(=O)NC2CCCCC2)nnc1C1CCCCC1 | 1.0% | 4.3% | 2.6% | 5.0 | 17.0 | 1.4%
O=C(/C=C/c1ccc(-c2ccccc2[N+](=O)[O-])o1)c1ccc(Br)cc1 | -4.4% | -1.2% | 7.08µM* | -5.2 | ? | -22.9%
Cc1ccccc1-c1noc(CCC(=O)NCC2CCCO2)n1 (stereo not drawn) | -1.5% | -7.5% | 2.5% | 6.7 | 2.5 | 15.8µM*
O=[N+]([O-])c1ccc(-c2c[nH]c(=S)[nH]2)cc1 | -5.7% | nt | 0.501µM* | -11.5 | nt | nt
COc1ccc(NS(=O)(=O)c2ccc(N3CCCC3)c(NC(=S)Nc3cccc(S(=O)(=O)N(C)C)c3)c2)cc1 | -2.6% | -12.6% | 3.16µM* | 1.3 | ? | 3.16µM*
COc1ccc(C(=O)O/N=C(\N)c2ccccc2)c(OC)c1 | -0.4% | 0.7% | ? | 0.5 | 2.7 | 14.1µM*
C=CCn1c(SCC(=O)NCC2CCCO2)nc2scc(-c3ccco3)c2c1=O (stereo not drawn) | -0.6% | -2.1% | 25.1µM* | -0.7 | -12.6 | -26.3%
Cc1cc(C)c(-c2cc([C@H](C)O/N=C3/[C@H]4OC4[C@@H](O)[C@H]4[C@H]3CCn3c(=O)n(-c5ccccc5)c(=O)n34)on2)c(C)c1 (stereo partly drawn) | 22.0%[17.5 µM] | nt | ? | nt | nt | nt
COCCn1c(SCc2cc(C(C)=O)ccc2OC)nc2cc(Cl)ccc2c1=O | 3.2% | -0.1% | 17.8µM* | -5.7 | -16.6 | -2.9%
N#Cc1c(C(F)(F)F)cc(-c2ccc(Cl)c(Cl)c2)nc1SCCN1CCOCC1 | 5.1% | -11.7% | 2.1% | 1.9 | 13.7 | 25.1µM*
